# Results reported in PubChem BioAssay (Tox21).
# Unmarked numbers belong to inactive results. Calls follow the shape of the dose curve; as a rule, active = well fitted curve in the direction sought with a large enough effect in the repeat runs; inconclusive = weak or mixed curves; inactive = flat fitted curve, though single readings scatter.
# Test: qHTS assay to test for compound auto fluorescence at 460 nm (blue) in HEK293 cell free culture (AID 720681)
# Settings: cell-free medium, autofluorescence 405/460 nm (blue); series mostly up to 91.3 µM; fluorescence, % of fluorescent control: at the top concentration
# Description: U.S. Tox21 Program National Center for Advancing Translational Sciences [NCATS] NIH Chemical Genomics Center [NCGC] U.S. Environmental Protection Agency [EPA] National Institutes of Environmental Health Sciences [NIEHS] National Toxicology Program [NTP] U.S. Food and Drug Administration [FDA] Tox21 Assay Overview: Compound auto fluorescence often interferes with screening of the compound library against various biological targets and signaling pathways. Some of these compounds may have fluorophoric properties. Such properties may interfere with the assay outputs resulting in false positives and/or negatives. To decrease such complications and ensure the compound activities are relevant in terms of biological response, the Tox21 10K compound library was screened for auto fluorescence. From the fluorophores used as reporter signals in our screening assays, the auto fluorescence equivalencies of compounds against three fluorophores have been evaluated: Triamterene, Fluorescein and Rose Bengal sodium for blue, green and red fluorescence, respectively. The fluorescence intensities were measured using Excitation/Emission wavelengths at 405/460nm, 485/535nm and 540/590nm for blue, green and red labels, respectively. This assay includes the blue fluorescence data.
# Tox21 Assay Protocol Summary: 5 uL of culture medium (DMEM containing 10% FBS) per well was dispensed into black wall/clear bottom 1536-well plates using a Multidrop Combi Dispenser (ThermoFisher Scientific, Waltham, MA). After 23 nL compound or DMSO vehicle was transferred into assay plate by a pintool work station (Kalypsys, San Diego, CA), fluorescence intensities in the assay plates were measured by an Envision (PerkinElmer, Shelton, CT) plate reader using three labels for measuring blue, green and red fluorescence at […] 460, 535 and 590nm respectively.
# % is scaled to controls: 0 for no effect and ±100 for the full control effect.
row,SMILES,"fluorescence, % of fluorescent control"
1,C=CCOc1c(Br)cc(Br)cc1Br,-0.101%
2,C=CCOCC(O)CCl (stereo not given),0.296%
3,CC(=O)/C=C/c1ccco1,-0.026% [at 95.7 µM]
4,C=CCOc1cc(Cl)ccc1C(=O)NCCN(CC)CC,-0.0081% [at 46 µM]
5,CC(C)CCO,-0.0108%
6,CCC(C)(CCC(C)C)C(=O)[O-].CCC(C)(CCC(C)C)C(=O)[O-].[Zn+2] (stereo not given),-0.182%
7,O=C(O)Cc1cccc(-c2cc(CCCCCCc3ccc(O[C@H]4O[C@H](CO)[C@@H](O)[C@H](O)[C@@H]4O)c(-c4cccc(CC(=O)O)c4)c3)ccc2O[C@H]2O[C@H](CO)[C@@H](O)[C@H](O)[C@@H]2O)c1,0.136% [at 46 µM]
8,Cc1ccc(S(=O)(=O)NC(=O)NC2CCCCCCC2)cc1,0.137% [at 46 µM]
9,OC[C@@H](O)[C@H](O)[C@@H](O)[C@@H](O)CO,0.007%
10,C=CC(C)(O)CC/C=C(\C)CC (stereo not given),-0.0495%
11,CCCCCCCCCCCCC1CO1 (stereo not given),-0.121%
12,CCCCOC(=O)[C@@H](C)Oc1ccc(Oc2ccc(C(F)(F)F)cn2)cc1,0.381%
13,COc1cccc2sc(N)nc12,-0.147%
14,O=CN1CCOCC1,-0.134%
15,COc1cc2c3cc1Oc1cc(ccc1O)C[C@@H]1c4c(cc(OC)c(O)c4Oc4ccc(cc4)C[C@@H]3N(C)CC2)CC[N+]1(C)C,-0.109% [at 46 µM]
16,CCCCOC(=O)C(=O)OCCCC,-0.0875%
17,CCC1COC(=O)O1 (stereo not given),-0.0984%
18,COC(OC)C(C)c1ccccc1 (stereo not given),-0.0938%
19,O=C1c2ccccc2-c2ccccc21,0.0385% [at 95.7 µM]
20,C1=CCC(c2ccccc2)CC1 (stereo not given),0.0768%

row,SMILES,"fluorescence, % of fluorescent control"
1,CC(=O)c1ccc(OCC(=O)N2CCCCC2)cc1,0.0812% [at 46 µM]
2,C=COCCOCCOC=C,-0.0278%
3,NS(=O)(=O)c1ccc(Cl)c(S(N)(=O)=O)c1,-0.068% [at 46 µM]
4,COc1cc(C=O)ccc1OC(=O)C(C)C,0.0835%
5,O=S(=O)(O)CCO,0.0966% [at 95.7 µM]
6,Cn1c(=O)c2c(ncn2CC2OCCO2)n(C)c1=O,0.104% [at 46 µM]
7,Cc1cc(O)c2c(c1)C(=O)c1cccc(O)c1C2=O,-0.133% [at 46 µM]
8,CC(C)CCCC(C)CC=O (stereo not given),-0.236%
9,Cc1nc([N+](=O)[O-])cn1-c1ccc([N+](=O)[O-])cc1,-0.128% [at 46 µM]
10,C=C(C)C(=O)OC,0.0292%
11,C=C[Si](C)(C)O[Si](C)(C)C=C,0.01%
12,CCOc1ccc(NC(=O)OC(C)C)cc1OCC,0.0976%
13,CCCCCC1CCCC(=O)O1 (stereo not given),0.0677%
14,Cc1cccc(C(=O)O)c1[N+](=O)[O-],0.187%
15,Oc1ccccc1Cc1ccccc1O,-0.0566%
16,CCCCCCCCCCC,-0.0209%
17,CCCCOC(=O)C(C)OC(=O)CCC (stereo not given),0.0913%
18,CCCCCC1Nc2cc(C(F)(F)F)c(S(N)(=O)=O)cc2S(=O)(=O)N1 (stereo not given),0.342% [at 46 µM]
19,CCCC(C)CC (stereo not given),0.0032%
20,O=c1[nH]c(=O)c2ccccc2o1,-0.153% [at 46 µM]
